From PubChem BioAssay (Tox21)
Activity calls are given as the source filed them. Entries that show only a call come without a potency. Calls come from the whole dose curve; as a rule, active = well fitted curve in the direction sought with a large enough effect in the repeat runs; inconclusive = weak or mixed curves; inactive = flat fitted curve, though single readings scatter.

Experiment: qHTS assay to test for compound auto fluorescence at 535 nm (green) in HepG2 cells (AID 720675)
Conditions: green autofluorescence 485/535 nm, 1 h; series mostly up to 46 µM

Row | SMILES | Potency
1 | Oc1ccc(Cl)c2c1CCC2 | inactive
2 | O=c1[nH]c(=O)n([C@H]2C[C@H](O)[C@@H](CO)O2)cc1/C=C/Br | inactive
3 | Nc1nc(/C(=C/CC(=O)O)C(=O)N[C@@H]2C(=O)N3C(C(=O)O)=CCS[C@H]23)cs1 | inactive
4 | SC1CCCCC1 | inactive
5 | C[C@H](Cc1ccc(O)c(O)c1)[C@@H](C)Cc1ccc(O)c(O)c1 | inactive
6 | COc1cccc2c1[C@@H]1CN(CCCCn3c(=O)[nH]c4c(sc5ncc(-c6ccccc6)nc54)c3=O)C[C@@H]1CO2 | inactive
7 | CON=C1C[C@]2(C[C@@H]3C[C@@H](C/C=C(\C)C[C@@H](C)/C=C/C=C4\CO[C@@H]5[C@H](O)C(C)=C[C@@H](C(=O)O3)[C@]45O)O2)O[C@H](/C(C)=C/C(C)C)[C@H]1C | inactive
8 | CC(C)[N+]1(C)[C@@H]2CC[C@H]1CC(OC(=O)C(CO)c1ccccc1)C2 (some centres undefined) | inactive
9 | CC(C)Cc1ccc([C@H](C)C(=O)O)cc1 | inactive
10 | Cc1ccc(C(C)(C)c2ccc(C)cc2)cc1 | inactive
11 | Nc1c(CC(=O)O)cccc1C(=O)c1ccccc1 | inactive
12 | CC(=O)NC[C@H]1CN(c2ccc(N3CCOCC3)c(F)c2)C(=O)O1 | inactive
13 | CCCCCCCCCCCCN1CCCC1=O | inactive
14 | O=C(O)COc1ccc(C(=O)c2cccs2)c(Cl)c1Cl | inactive
15 | O=C1CCC(c2ccc(-n3ccnc3)cc2)=NN1 | inactive
16 | O=[N+]([O-])c1ccc(O)c2ncccc12 | inactive
17 | CC(C)C[C@H](NC(=O)[C@@H](COC(C)(C)C)NC(=O)[C@H](Cc1ccc(O)cc1)NC(=O)[C@H](CO)NC(=O)[C@H](Cc1c[nH]c2ccccc12)NC(=O)[C@H](Cc1cnc[nH]1)NC(=O)[C@@H]1CCC(=O)N1)C(=O)N[C@@H](CCCN=C(N)N)C(=O)N1CCC[C@H]1C(=O)NNC(N)=O | inactive
18 | CC[C@@H](C(=O)[C@@H](C)[C@@H](O)[C@H](C)CCc1ccc(C)c(O)c1C(=O)O)[C@H]1O[C@](CC)([C@H]2CC[C@](O)(CC)[C@H](C)O2)C[C@@H]1C | inactive
19 | CCCCC/C=C\C=C\C(=O)OCC | inactive

Row | SMILES | Potency
20 | CCCn1c(=O)[nH]c(=O)c2[nH]cnc21 | inactive
21 | CO[C@H]1C[C@@H]2CC[C@@H](C)[C@@](O)(O2)C(=O)C(=O)N2CCCC[C@H]2C(=O)O[C@H]([C@H](C)C[C@@H]2CC[C@@H](O)[C@H](OC)C2)CC(=O)[C@H](C)C=C(C)[C@@H](O)[C@@H](OC)C(=O)[C@H](C)C[C@H](C)/C=C/C=CC=C1C | inactive
22 | CC(=O)OCC(=O)[C@@]1(O)CC[C@H]2[C@@H]3CCC4=CC(=O)CC[C@]4(C)C3=CC[C@@]21C | inactive
23 | O=C(O)c1ccc(NC2OC[C@@H](O)[C@H](O)[C@H]2O)cc1 (some centres undefined) | inactive
24 | O=C1CCCCCCCCCCCCCC1 | inactive
25 | C/C(=C(/CCO)SSCC1CCCO1)N(C=O)Cc1cnc(C)nc1N (centres undefined) | inactive
26 | CN(Cc1ccccc1)Cc1ccccc1 | inactive
27 | CCCCCCCC[N+](C)(C)CCCCCCCC | inactive
28 | CO[C@H](C(=O)[C@@H](O)[C@@H](C)O)C1Cc2cc3cc(O[C@H]4C[C@@H](O[C@H]5C[C@@H](O)[C@H](O)[C@@H](C)O5)[C@@H](O)[C@@H](C)O4)c(C)c(O)c3c(O)c2C(=O)[C@H]1O[C@H]1C[C@@H](O[C@H]2C[C@@H](O[C@H]3C[C@](C)(O)[C@H](O)[C@@H](C)O3)[C@H](O)[C@@H](C)O2)[C@H](O)[C@@H](C)O1 (some centres undefined) | inactive
29 | CC(C)(O/N=C(\C(=O)N[C@@H]1C(=O)N2C(C(=O)[O-])=C(C[n+]3ccccc3)CS[C@H]12)c1csc(N)n1)C(=O)O | inactive
30 | Cc1cccc(C)c1NC(=O)C1CCCCN1C (centres undefined) | inactive
31 | C[C@@H]1O[C@@H]1P(=O)(O)O | inactive
32 | c1ccc2c(c1)OCC(CN1CCCCC1)O2 (centres undefined) | inactive
33 | C=C1C(=C/C=C2\CCC[C@]3(C)[C@@H]([C@H](C)CCCC(C)C)CC[C@@H]23)C[C@@H](O)C[C@@H]1O | inactive
34 | N=C(N)n1cccn1 | inactive
35 | CCCC(CCC)C(=O)OC1C[C@H]2CC[C@@H](C1)[N+]2(C)C (some centres undefined) | inactive
36 | C[N+](C)(C)CCOP(=O)(O)OP(=O)([O-])OC[C@H]1O[C@@H](n2ccc(N)nc2=O)[C@H](O)[C@@H]1O | inactive
37 | CN(C)CCC(O)(c1ccccc1)c1ccccc1Cl (centres undefined) | inactive

Experiment: qHTS assay to test for compound auto fluorescence at 460 nm (blue) in HEK293 cells (AID 720678)
Conditions: blue autofluorescence 405/460 nm; series mostly up to 46 µM
How it was run: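 HEK293 cells (2,000/well, medium with 10% dialyzed FBS) attached 4-5 hr, then exposed to compound overnight at 37C, 5% CO2. Blue fluorescence read at 405/460 nm, with triamterene as reference fluorophore.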

Row | SMILES | Potency
38 | Oc1ccc(Cl)c2c1CCC2 | inactive
39 | O=c1[nH]c(=O)n([C@H]2C[C@H](O)[C@@H](CO)O2)cc1/C=C/Br | inactive
40 | Nc1nc(/C(=C/CC(=O)O)C(=O)N[C@@H]2C(=O)N3C(C(=O)O)=CCS[C@H]23)cs1 | inactive
41 | SC1CCCCC1 | inactive
42 | C[C@H](Cc1ccc(O)c(O)c1)[C@@H](C)Cc1ccc(O)c(O)c1 | inactive
43 | COc1cccc2c1[C@@H]1CN(CCCCn3c(=O)[nH]c4c(sc5ncc(-c6ccccc6)nc54)c3=O)C[C@@H]1CO2 | inactive
44 | CON=C1C[C@]2(C[C@@H]3C[C@@H](C/C=C(\C)C[C@@H](C)/C=C/C=C4\CO[C@@H]5[C@H](O)C(C)=C[C@@H](C(=O)O3)[C@]45O)O2)O[C@H](/C(C)=C/C(C)C)[C@H]1C | inactive
45 | CC(C)[N+]1(C)[C@@H]2CC[C@H]1CC(OC(=O)C(CO)c1ccccc1)C2 (some centres undefined) | inactive
46 | CC(C)Cc1ccc([C@H](C)C(=O)O)cc1 | inactive
47 | Cc1ccc(C(C)(C)c2ccc(C)cc2)cc1 | inactive
48 | Nc1c(CC(=O)O)cccc1C(=O)c1ccccc1 | inactive
49 | CC(=O)NC[C@H]1CN(c2ccc(N3CCOCC3)c(F)c2)C(=O)O1 | inactive
50 | CCCCCCCCCCCCN1CCCC1=O | inactive
51 | O=C(O)COc1ccc(C(=O)c2cccs2)c(Cl)c1Cl | inactive
52 | O=C1CCC(c2ccc(-n3ccnc3)cc2)=NN1 | inactive
53 | O=[N+]([O-])c1ccc(O)c2ncccc12 | inactive
54 | CC(C)C[C@H](NC(=O)[C@@H](COC(C)(C)C)NC(=O)[C@H](Cc1ccc(O)cc1)NC(=O)[C@H](CO)NC(=O)[C@H](Cc1c[nH]c2ccccc12)NC(=O)[C@H](Cc1cnc[nH]1)NC(=O)[C@@H]1CCC(=O)N1)C(=O)N[C@@H](CCCN=C(N)N)C(=O)N1CCC[C@H]1C(=O)NNC(N)=O | inactive
55 | CC[C@@H](C(=O)[C@@H](C)[C@@H](O)[C@H](C)CCc1ccc(C)c(O)c1C(=O)O)[C@H]1O[C@](CC)([C@H]2CC[C@](O)(CC)[C@H](C)O2)C[C@@H]1C | inactive
56 | CCCCC/C=C\C=C\C(=O)OCC | inactive

Row | SMILES | Potency
57 | CCCn1c(=O)[nH]c(=O)c2[nH]cnc21 | inactive
58 | CO[C@H]1C[C@@H]2CC[C@@H](C)[C@@](O)(O2)C(=O)C(=O)N2CCCC[C@H]2C(=O)O[C@H]([C@H](C)C[C@@H]2CC[C@@H](O)[C@H](OC)C2)CC(=O)[C@H](C)C=C(C)[C@@H](O)[C@@H](OC)C(=O)[C@H](C)C[C@H](C)/C=C/C=CC=C1C | inactive
59 | CC(=O)OCC(=O)[C@@]1(O)CC[C@H]2[C@@H]3CCC4=CC(=O)CC[C@]4(C)C3=CC[C@@]21C | inactive
60 | O=C(O)c1ccc(NC2OC[C@@H](O)[C@H](O)[C@H]2O)cc1 (some centres undefined) | inactive
61 | O=C1CCCCCCCCCCCCCC1 | inactive
62 | C/C(=C(/CCO)SSCC1CCCO1)N(C=O)Cc1cnc(C)nc1N (centres undefined) | inactive
63 | CN(Cc1ccccc1)Cc1ccccc1 | inactive
64 | CCCCCCCC[N+](C)(C)CCCCCCCC | inactive
65 | CO[C@H](C(=O)[C@@H](O)[C@@H](C)O)C1Cc2cc3cc(O[C@H]4C[C@@H](O[C@H]5C[C@@H](O)[C@H](O)[C@@H](C)O5)[C@@H](O)[C@@H](C)O4)c(C)c(O)c3c(O)c2C(=O)[C@H]1O[C@H]1C[C@@H](O[C@H]2C[C@@H](O[C@H]3C[C@](C)(O)[C@H](O)[C@@H](C)O3)[C@H](O)[C@@H](C)O2)[C@H](O)[C@@H](C)O1 (some centres undefined) | inactive
66 | CC(C)(O/N=C(\C(=O)N[C@@H]1C(=O)N2C(C(=O)[O-])=C(C[n+]3ccccc3)CS[C@H]12)c1csc(N)n1)C(=O)O | inactive
67 | Cc1cccc(C)c1NC(=O)C1CCCCN1C (centres undefined) | inactive
68 | C[C@@H]1O[C@@H]1P(=O)(O)O | inactive
69 | c1ccc2c(c1)OCC(CN1CCCCC1)O2 (centres undefined) | inactive
70 | C=C1C(=C/C=C2\CCC[C@]3(C)[C@@H]([C@H](C)CCCC(C)C)CC[C@@H]23)C[C@@H](O)C[C@@H]1O | inactive
71 | N=C(N)n1cccn1 | inactive
72 | CCCC(CCC)C(=O)OC1C[C@H]2CC[C@@H](C1)[N+]2(C)C (some centres undefined) | inactive
73 | C[N+](C)(C)CCOP(=O)(O)OP(=O)([O-])OC[C@H]1O[C@@H](n2ccc(N)nc2=O)[C@H](O)[C@@H]1O | inactive
74 | CN(C)CCC(O)(c1ccccc1)c1ccccc1Cl (centres undefined) | inactive
